Measured values from PubChem BioAssay AID1159580 (chemical genetic matrix, 2015).
Among all 5,500 compounds or so, about 2,000 (36%) were called active. Roughly 18% stayed inconclusive and do not appear here. No stated cut-off is given here; in the data, active means normalized growth mostly below about 0.91 (no sharp cut-off); inconclusive means no clear call, values can overlap the other calls; inactive means mostly above about 0.92. The list shows a part of the results.

Test: chemical genetic growth profiling, strain panel (AID 1159580);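 further: tested at 20 µM; growth read once vehicle control cultures reached saturation at 30 °C; 1 = growth at the plate median or of vehicle wells; lower values mean less growth of the strain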
Settings: growth OD

Measured: normalized growth

NC(=O)N1c2ccccc2CC(=O)c2ccccc21
inactive: S. cerevisiae deletion strains, locus YKL009W, strain mrt4, active compounds read low 1.01 | S. cerevisiae deletion strains, locus YKL068W, active compounds read low 0.994 | S. cerevisiae deletion strains, locus YKL085W, strain MDH1 (second series), active compounds read low 1.02 | S. cerevisiae deletion strains, locus YKL085W, strain MDH1, active compounds read low 1.02 | S. cerevisiae deletion strains, locus YKL160W, strain elf1, active compounds read low 1.05 | S. cerevisiae deletion strains, locus YKL190W, strain CNB1, active compounds read low 1 | S. cerevisiae deletion strains, locus YKR001C, strain vps1, active compounds read low 0.969 | S. cerevisiae deletion strains, locus YKR026C, strain gcn3, active compounds read low 0.972 | S. cerevisiae deletion strains, locus YKR091W, strain srl3, active compounds read low 0.989 | S. cerevisiae deletion strains, locus YLL001W, strain dnm1, active compounds read low 0.969 | S. cerevisiae deletion strains, locus YLL026W, active compounds read low 0.988 | S. cerevisiae deletion strains, locus YLL041C, strain sdh2, active compounds read low 0.982 | S. cerevisiae deletion strains, locus YLR027C, strain aat2, active compounds read low 0.999 | S. cerevisiae deletion strains, locus YLR039C, strain RIC1, active compounds read low 0.972 | S. cerevisiae deletion strains, locus YLR058C, strain SHM2, active compounds read low 0.988 | S. cerevisiae deletion strains, locus YLR102C, strain apc9, active compounds read low 0.979 | S. cerevisiae deletion strains, locus YLR113W, strain HOG1, active compounds read low 0.96 | S. cerevisiae deletion strains, locus YLR221C, strain rsa3, active compounds read low 0.962 | S. cerevisiae deletion strains, locus YLR258W, strain gsy2, active compounds read low 1.01 | S. cerevisiae deletion strains, locus YLR262C, strain YPT6 (second series), active compounds read low 1.01 | S. cerevisiae deletion strains, locus YLR262C, strain YPT6, active compounds read low 1.01 | S. cerevisiae deletion strains, locus YLR268W, strain sec22, active compounds read low 1 | S. cerevisiae deletion strains, locus YLR320W, strain mms22, active compounds read low 0.945 | S. cerevisiae deletion strains, locus YLR330W, strain CHS5, active compounds read low 0.989 | S. cerevisiae deletion strains, locus YLR342W, strain FKS1 (second series), active compounds read low 0.949 | S. cerevisiae deletion strains, locus YLR342W, strain FKS1, active compounds read low 0.998 | S. cerevisiae deletion strains, locus YLR357W, strain rsc2, active compounds read low 0.993 | S. cerevisiae deletion strains, locus YLR370C, strain arc18, active compounds read low 1 | S. cerevisiae deletion strains, locus YLR371W, strain rom2, active compounds read low 0.969 | S. cerevisiae deletion strains, locus YLR384C, strain iki3, active compounds read low 0.983 | S. cerevisiae deletion strains, locus YLR418C, strain cdc73, active compounds read low 1.01 | S. cerevisiae deletion strains, locus YML016C, strain PPZ1, active compounds read low 0.985 | S. cerevisiae deletion strains, locus YML032C, strain rad52, active compounds read low 0.96 | S. cerevisiae deletion strains, locus YML120C, strain ndi1, active compounds read low 0.949 | S. cerevisiae deletion strains, locus YML124C, strain tub3, active compounds read low 0.979 | S. cerevisiae deletion strains, locus YMR058W, strain fet3, active compounds read low 0.978 | S. cerevisiae deletion strains, locus YMR078C, strain ctf18, active compounds read low 0.973 | S. cerevisiae deletion strains, locus YMR125W, strain sto1, active compounds read low 0.971 | S. cerevisiae deletion strains, locus YMR129W, active compounds read low 0.992 | S. cerevisiae deletion strains, locus YMR205C, strain PFK2, active compounds read low 0.96 | S. cerevisiae deletion strains, locus YMR223W, strain ubp8, active compounds read low 0.962 | S. cerevisiae deletion strains, locus YMR231W, strain pep5, active compounds read low 0.971 | S. cerevisiae deletion strains, locus YMR263W, strain SAP30, active compounds read low 1.02 | S. cerevisiae deletion strains, locus YMR307W, strain GAS1, active compounds read low 0.881 | S. cerevisiae deletion strains, locus YNL067W, strain RPL9B, active compounds read low 1.02 | S. cerevisiae deletion strains, locus YNL071W, strain lat1, active compounds read low 0.979 | S. cerevisiae deletion strains, locus YNL128W, strain TEP1, active compounds read low 1.01 | S. cerevisiae deletion strains, locus YNL153C, strain GIM3, active compounds read low 1.02 | S. cerevisiae deletion strains, locus YNL183C, strain NPR1, active compounds read low 0.943 | S. cerevisiae deletion strains, locus YNL209W, strain ssb2, active compounds read low 0.988 | S. cerevisiae deletion strains, locus YNL233W, strain BNI4, active compounds read low 1 | S. cerevisiae deletion strains, locus YNL248C, strain rpa49, active compounds read low 0.997 | S. cerevisiae deletion strains, locus YNL250W, strain rad50, active compounds read low 0.99 | S. cerevisiae deletion strains, locus YNL271C, strain bni1, active compounds read low 0.974 | S. cerevisiae deletion strains, locus YNL298W, strain CLA4, active compounds read low 0.974 | S. cerevisiae deletion strains, locus YNL307C, strain MCK1, active compounds read low 0.96 | S. cerevisiae deletion strains, locus YNL322C, strain KRE1 (second series), active compounds read low 0.986 | S. cerevisiae deletion strains, locus YNL322C, strain KRE1, active compounds read low 0.998 | S. cerevisiae deletion strains, locus YNR049C, strain mso1, active compounds read low 0.991 | S. cerevisiae deletion strains, locus YNR052C, strain pop2, active compounds read low 0.962 | S. cerevisiae deletion strains, locus YOL006C, strain TOP1, active compounds read low 1.03 | S. cerevisiae deletion strains, locus YOL012C, strain htz1 0.873 | S. cerevisiae deletion strains, locus YOL147C, strain pex11, active compounds read low 0.991 | S. cerevisiae deletion strains, locus YOR001W, strain rrp6, active compounds read low 0.949 | S. cerevisiae deletion strains, locus YOR061W, strain CKA2, active compounds read low 0.994 | S. cerevisiae deletion strains, locus YOR069W, strain VPS5, active compounds read low 0.975 | S. cerevisiae deletion strains, locus YOR070C, strain gyp1, active compounds read low 1 | S. cerevisiae deletion strains, locus YOR080W, strain dia2, active compounds read low 1 | S. cerevisiae deletion strains, locus YOR083W, strain WHI5, active compounds read low 0.99 | S. cerevisiae deletion strains, locus YOR106W, strain vam3, active compounds read low 1.03 | S. cerevisiae deletion strains, locus YOR136W, strain idh2, active compounds read low 0.98 | S. cerevisiae deletion strains, locus YOR144C, strain elg1, active compounds read low 0.986 | S. cerevisiae deletion strains, locus YOR184W, strain ser1, active compounds read low 0.951 | S. cerevisiae deletion strains, locus YOR231W, strain MKK1, active compounds read low 0.999 | S. cerevisiae deletion strains, locus YOR265W, strain rbl2, active compounds read low 0.996 | S. cerevisiae deletion strains, locus YOR270C, strain vph1, active compounds read low 0.929 | S. cerevisiae deletion strains, locus YOR290C, strain snf2, active compounds read low 1.02 | S. cerevisiae deletion strains, locus YOR316C, strain cot1, active compounds read low 0.983 | S. cerevisiae deletion strains, locus YPL051W, strain arl3, active compounds read low 1.04 | S. cerevisiae deletion strains, locus YPL055C, strain LGE1, active compounds read low 1.03 | S. cerevisiae deletion strains, locus YPL078C, strain atp4, active compounds read low 1.01 | S. cerevisiae deletion strains, locus YPL106C, strain sse1, active compounds read low 1.01 | S. cerevisiae deletion strains, locus YPL240C, strain hsp82, active compounds read low 0.986 | S. cerevisiae deletion strains, locus YPL241C, strain CIN2, active compounds read low 0.996 | S. cerevisiae deletion strains, locus YPL256C, strain CLN2, active compounds read low 0.992 | S. cerevisiae deletion strains, locus YPR119W, strain clb2, active compounds read low 0.997 | S. cerevisiae deletion strains, locus YPR141C, strain kar3, active compounds read low 0.987 | S. cerevisiae deletion strains, locus YPR163C, strain tif3, active compounds read low 0.983 | S. cerevisiae deletion strains, locus YPR167C, strain met16, active compounds read low 0.979 | S. cerevisiae deletion strains, strain wtn01, active compounds read low 0.999 | S. cerevisiae strains, strain wild type, active compounds read low 0.989
